Beta cell apopt – blocks beta cell apoptosis; protection from apoptosis, % (concentration not given with the values); INS-1E cytokine-induced death, ATP luminescence, 48 h; percent of positive-control rescue, neutral wells zero; hit rate 0.8% among 300,000;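 active = Every replicate reaches about 75%, or at least half do and their mean reaches it too, limit read from the data; inconclusive = At least half of replicates reach the limit but their mean does not; inactive = Under half of replicates reach the limit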;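 also: 0% = cytokine-treated negative control wells and 100% = positive control rescue; higher means more ATP so stronger rescue from cytokine killing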
CSC inhib – blocks cancer stem cells. cancer stem cell-like cells viability, luminescence. inhibition, % at 7.5 µM. hit rate 1.1% among 300,000. AID 2717; in the data active = inhibition above about 75%; inconclusive = no clear call, values can overlap the other calls; tested in HMLE shEcad cells
SKKanGAS inh – inhibitors of SKKanGAS S. pyogenes growth in kanamycin (SK-promoter or general growth effect) | BacTiter-Glo, 6 h | inhibition, % at 7.5 µM | hit rate 1.3% among 300,000 | AID 1662;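 active = mean replicate score, as percent of positive control median, at least 50; inconclusive = mean below 50 but one replicate at or above 50; inactive = mean and every replicate below 50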;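 also: strain carries kanamycin resistance gene driven by streptokinase promoter and grows in 40 µg/ml kanamycin; loss of luminescence reflects streptokinase promoter inhibition or plain growth inhibition; 0% = median of DMSO wells and 100% = positive control at its reference dose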
MPTP block – inhibitors of mitochondrial permeability transition pore; inhibition, % at 10 µM; isolated mouse mitochondria, Ca2+ swelling absorbance, 30 min; hit rate 1.4% among 360,000;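 active = inhibition of 50% or more, scaled per plate between neutral and stimulator controls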;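 also: 0% = DMSO wells given calcium and 100% = 1 mM EGTA wells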
Calb FLC – affects C. albicans growth with fluconazole. C. albicans CaCi-2 (fluconazole-resistant clinical isolate) + fluconazole, Alamar Blue growth, 48 h. growth inhibition, % (test concentration not listed). hit rate 0.57% among 300,000;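 active = growth inhibition above about 58% in most replicates, limit read from the data, passing the limit was not always enough; inconclusive = exactly half the replicates above a set limit; inactive = most replicates below a set limit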;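 also: all wells also contain fluconazole at 8 µg/ml as a sub-toxic cotreatment; 0% = median of DMSO wells and 100% = median of geldanamycin control wells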
Mdm2-MdmX inh – inhibitors of human Mdm2/MdmX interaction. AID 485346. SaOS-2 split-luciferase Mdm2/MdmX complementation, luminescence. hit rate 3% among 330,000. O15151+Q00987. inhibition, % at 8 µM;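 active = inhibition of at least 50% at 8 µM in the primary screen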
Target sequence (O15151 whole entry, looked up): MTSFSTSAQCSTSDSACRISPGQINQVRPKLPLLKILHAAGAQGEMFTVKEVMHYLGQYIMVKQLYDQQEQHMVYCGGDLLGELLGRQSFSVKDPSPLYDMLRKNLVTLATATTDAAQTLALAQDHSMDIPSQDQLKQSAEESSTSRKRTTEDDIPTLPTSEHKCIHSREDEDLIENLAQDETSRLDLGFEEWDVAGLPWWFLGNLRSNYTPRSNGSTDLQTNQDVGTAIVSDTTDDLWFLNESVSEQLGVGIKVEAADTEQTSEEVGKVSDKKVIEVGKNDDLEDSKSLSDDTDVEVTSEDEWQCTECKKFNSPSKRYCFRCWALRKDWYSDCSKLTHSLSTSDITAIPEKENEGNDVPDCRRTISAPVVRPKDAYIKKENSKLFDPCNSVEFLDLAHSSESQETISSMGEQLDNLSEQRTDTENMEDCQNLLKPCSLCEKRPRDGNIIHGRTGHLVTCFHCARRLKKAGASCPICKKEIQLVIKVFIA
Target sequence (Q00987 whole entry, looked up): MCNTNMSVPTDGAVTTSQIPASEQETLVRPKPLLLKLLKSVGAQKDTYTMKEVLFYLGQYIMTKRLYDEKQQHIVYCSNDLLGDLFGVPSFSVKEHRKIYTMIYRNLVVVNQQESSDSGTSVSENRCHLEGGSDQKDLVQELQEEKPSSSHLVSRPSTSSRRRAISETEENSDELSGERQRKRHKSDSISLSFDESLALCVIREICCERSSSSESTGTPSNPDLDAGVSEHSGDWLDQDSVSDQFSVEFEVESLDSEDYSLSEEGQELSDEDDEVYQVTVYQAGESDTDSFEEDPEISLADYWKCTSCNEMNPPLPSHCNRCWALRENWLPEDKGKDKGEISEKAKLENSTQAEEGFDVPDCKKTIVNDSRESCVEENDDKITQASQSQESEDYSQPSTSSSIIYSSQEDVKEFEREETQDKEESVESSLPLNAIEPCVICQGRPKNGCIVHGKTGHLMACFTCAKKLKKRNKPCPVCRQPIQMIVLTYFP
MPTP counter – Rhodamine 123 counter-screen of mitochondrial pore hits. shares compounds with MPTP block. isolated mitochondria, membrane potential, Rhodamine 123 fluorescence. inhibition, % at 10 µM. hit rate 78% among 5,000. AID 624504; in the data active = inhibition above about 22%;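 also: 0% = DMSO vehicle and 100% = positive control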
MPTP swell DR – dose response confirmation of mitochondrial permeability transition pore inhibitors. shares compounds with MPTP block. isolated mitochondria swelling, absorbance. IC50, µM. hit rate 58% among 780. AID 651561; in the data active = IC50 below about 20 µM
MPTP cs DR – active in counter-screen for permeability transition pore inhibitors. shares compounds with MPTP block. isolated mitochondria counterscreen, fluorescence read-out. IC50, µM. hit rate 49% among 780; in the data active = IC50 below about 80 µM
Active calls of the source: *; i = inactive; ? = inconclusive; / = no result given. Most compounds without a hit are left out; they make up all but 5.4% or so of the library.

SMILES | Beta cell apopt | CSC inhib | SKKanGAS inh | MPTP block | Calb FLC | Mdm2-MdmX inh | MPTP counter | others
COc1ccc(NC(=S)NC(NC(=O)/C=C/c2ccccc2)C(Cl)(Cl)Cl)cc1 (configuration not stated) | / | 14 | 17 | 96* | -6 | 39 | 65*
CCCCNC(=S)Nc1ccc(-c2nc3ccc(C)cc3s2)cc1 | 1 | 5 | -12 | 88* | ? | -243 | 87*
C/C(=N\NC(=O)C(=O)Nc1ccc(C)c(Cl)c1)c1ccncc1 | 21 | -11 | -6 | 55* | 4 | 6 | 8 | MPTP swell DR=1.5*;MPTP cs DR=<2.5*
O=C(O)C1CCC(C(=O)O)O1 (configuration not stated) | / | / | / | -2 | / | / | /
COC(CNC(=O)Cc1c(C)nc2c(-c3ccccc3)c(C)nn2c1C)OC | 0 | -9 | -9 | -4 | 1 | 21 | /
Nc1[nH]n2c(=O)c3c(nc2c1N=Nc1ccccc1)CCCC3 | 28 | / | 2 | -1 | -3 | 47 | /
CC1CCc2c(sc(NC(=O)CSc3ncn[nH]3)c2C#N)C1 (configuration not stated) | -19 | 38 | 6 | 52* | 1 | 36 | 26*
O=C(CSc1ccccn1)N/N=C/c1ccccc1[N+](=O)[O-] | -3 | -1 | -2 | 0 | -11 | 10 | /
Cc1csc2c(N3CCN(C(=O)c4ccc(C(C)(C)C)cc4)CC3)ncnc12 | 116* | 4 | 10 | 96* | 20 | 3 | 83*
CC1CNC(=S)N(c2ccc(F)cc2)C1=O (configuration not stated) | / | / | / | -1 | / | / | /
CCCCC#Cc1ccc(C(=O)NNC(=O)Nc2cc(Cl)cc(Cl)c2)o1 | -4 | 25 | 7 | 79* | -10 | 24 | 77*
COc1ccc(-c2nc(C#N)c(N3CCN(C(=O)c4ccco4)CC3)o2)cc1OC | / | -4 | 1 | 0 | 0 | 22 | /
COc1ccccc1NS(=O)(=O)c1ccc2oc(SCc3ccc(F)cc3)nc2c1 | 21 | 6 | 7 | 7 | 1 | 43 | /
COC(=O)c1c(NC(=O)C2CCCCC2)sc2c1CC(C)(C)NC2(C)C | -8 | -8 | 2 | 67* | -3 | 43 | -10 | MPTP swell DR=6.2*;MPTP cs DR=>80
O=C(O)c1ccc(/C=C/c2ccc3cccc(O)c3n2)cc1 | / | / | 3 | -1 | 64 | 5 | /
CCC(C)(C)NC(=S)Nc1ccc(-c2nc3ccc(C)cc3s2)cc1 | 8 | 26 | -1 | 85* | -20 | -295 | 34*
CCOc1ccc(Nc2nc(Cc3nnc(SCC(=O)c4ccc(C)c(C)c4)o3)cs2)cc1 | 97* | 20 | 14 | 83* | -26 | 15 | 74*
O=C(N/N=C/c1cc(Cl)cc([N+](=O)[O-])c1O)c1ccccc1NS(=O)(=O)c1cccs1 | 1 | 12 | ? | 84* | 25 | 19 | 26*
CC(=O)c1cc(C#N)c(SCc2ccccc2C#N)nc1C | 3 | 34 | -2 | -10 | 4 | 39 | /
CN(C)CCNc1ncnc2c1cnn2-c1ccc(Cl)cc1 | 7 | 12 | -1 | 78* | 1 | 16 | -20 | MPTP swell DR=8.4*;MPTP cs DR=>80
C=CCc1ccccc1OCC(O)CN1CCN(CCN2C(=O)c3cccc4cccc(c34)C2=O)CC1 (configuration not stated) | 24 | 60 | 13 | 1 | 54 | 13 | /
CC1CCc2c(C(=O)NCCCN3CCOCC3)csc2C1 (configuration not stated) | -8 | -6 | 1 | 1 | 1 | -3 | /
CCOc1ccc(NC(=O)Nc2nc(SCC)ns2)cc1 | 10 | 17 | -3 | 97* | -2 | 48 | 79*
O=C(Nc1cccc(C(F)(F)F)c1)N1CCN(C(=O)Nc2cccc(C(F)(F)F)c2)CC1 | 0 | -2 | -3 | 64* | 18 | -2 | 71*
O=C(CSc1nc2ccccc2s1)Nc1ccc(N2CCOCC2)c(Cl)c1 | -3 | 10 | -2 | 90* | -6 | -29 | 83*
SMILES | Beta cell apopt | CSC inhib | SKKanGAS inh | MPTP block | Calb FLC | Mdm2-MdmX inh | MPTP counter | others
CN(Cc1ccccc1C#N)S(=O)(=O)c1cccs1 | / | -6 | 1 | 2 | 7 | -2 | /
Cc1nn2c(N3CCN(C4CCCC4)CC3)cc(C(C)(C)C)nc2c1-c1ccccc1 | -8 | 22 | 10 | 1 | -1 | 5 | /
Cc1ccc(C23CC4CC(CC(CN)(C4)C2)C3)cc1 | / | / | 5 | 80* | 10 | / | -15 | MPTP swell DR=5*;MPTP cs DR=75*
OCCNCc1cccc(OCc2ccc(Cl)cc2)c1 | 6 | 14 | 4 | 64* | -21 | 10 | -9 | MPTP swell DR=5.6*;MPTP cs DR=>80
C=CCN=c1scc(-c2ccc3c(c2)NC(=O)CO3)n1/N=C(\C)c1ccccn1 | / | / | / | 95* | / | / | 62*
COC(=O)c1cc(O)cc(OC)c1C(=O)c1c(O)cc(C)cc1O | / | 18 | -3 | -1 | 12 | -14 | /
COC(=O)c1ccc(CN2C(=O)NC(Cc3c[nH]c4ccccc34)C2=O)cc1 (configuration not stated) | 7 | / | -5 | 82* | 15 | -22 | 18 | MPTP swell DR=i;MPTP cs DR=25*
OCCNc1nc2nonc2nc1NCCO | -4 | -8 | -12 | 1 | -3 | 24 | /
CCOC(=O)c1c(NC(=O)c2ccc(S(=O)(=O)N3CCOCC3)cc2)sc2c1CCN(C)C2 | -3 | 20 | 3 | -1 | -26 | 22 | /
COc1ccc2nc(SCC(=O)c3c(N)n(C4CC4)c(=O)[nH]c3=O)[nH]c2c1 | -2 | / | / | 0 | / | -22 | /
Cc1cc(C)n(CCc2nc(-c3ccco3)cs2)n1 | -4 | -5 | 6 | 55* | -4 | 4 | -6 | MPTP swell DR=>100;MPTP cs DR=>80
CCOc1cc(S(=O)(=O)n2ccnc2)ccc1Br | -14 | 2 | 5 | 0 | 0 | 4 | /
Fc1c(F)c(C(F)(F)F)c(F)c(F)c1N/N=C\c1cccs1 | 10 | 26 | 25 | 87* | -8 | 35 | 70*
Cc1cccc(Oc2cc(NC(=O)c3ccccc3)cc([N+](=O)[O-])c2)c1 | 100* | 55 | 35 | 68* | 0 | 16 | 81*
N#Cc1c(NC(=O)CSc2nnc(-c3ccncc3)n2CC2CCCO2)sc2c1CCCC2 (configuration not stated) | 4 | 0 | -2 | 1 | 8 | 22 | /
CC1(C)SC(=S)N(NC(=O)Nc2ccccc2)C1N(O)C(=O)Nc1ccccc1 (configuration not stated) | 0 | 12 | 29 | 58* | -4 | -6 | 70*
Cc1cnc(NC(=O)Cc2ccccc2Cl)s1 | / | -8 | 2 | -1 | -1 | 19 | /
CC(C)CN1C(=O)c2ccccc2C1c1nnnn1-c1ccc2c(c1)OCCO2 (configuration not stated) | / | / | / | 2 | / | / | /

From PubChem BioAssay
